The values that follow come from ChEMBL document CHEMBL3433997, “St. Jude Leishmania screening dataset” (2016).

Chain of Solute carrier family 2, facilitated glucose transporter member 1 (Homo sapiens) (P11166 whole entry): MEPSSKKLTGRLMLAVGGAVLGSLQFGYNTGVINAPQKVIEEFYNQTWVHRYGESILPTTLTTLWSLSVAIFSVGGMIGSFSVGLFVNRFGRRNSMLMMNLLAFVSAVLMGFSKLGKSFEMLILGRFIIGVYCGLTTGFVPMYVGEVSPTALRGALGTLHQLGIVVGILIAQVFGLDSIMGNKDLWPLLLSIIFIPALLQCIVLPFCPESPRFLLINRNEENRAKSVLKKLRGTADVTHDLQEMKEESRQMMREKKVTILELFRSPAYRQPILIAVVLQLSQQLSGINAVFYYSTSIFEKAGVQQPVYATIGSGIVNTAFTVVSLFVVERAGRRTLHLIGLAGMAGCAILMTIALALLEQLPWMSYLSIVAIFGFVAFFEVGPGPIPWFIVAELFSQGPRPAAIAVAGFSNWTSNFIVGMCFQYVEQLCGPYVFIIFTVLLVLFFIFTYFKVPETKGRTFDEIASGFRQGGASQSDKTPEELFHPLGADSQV

One assay concerns the target Solute carrier family 2, facilitated glucose transporter member 1 (Homo sapiens) (UniProt P11166). Kind of assay: ST_JUDE_LEISH: Cytotoxicity at 2uM final concentration against transgenic Leishmania Mexicana promastigotes LmGLUT1 that are glucose transport deficient and complemented with the human glucose transporter GLUT1. Activity is measured by DNA content using SYBR green in vitro. The class given is functional.
Turning to `CCOC(=O)C1=C(C)NC2=C(C(=O)C(C(=O)OC)C(C)C2)C1c1cc(Br)c(OCC)c(OC)c1` (stereo not given), the inhibition turned out to be 8.37%.
Still for that read-out and setting: the result for `CC(C)CNC(=O)c1cncc(-c2ccc(CN3CCC(N4CCCC4)CC3)cc2)c1` reads 1.79%; that for `CCOc1ccc2c(c1)N(C(=O)C=Cc1ccccc1)C(C)(C)c1ssc(=S)c1-2`, 0.5%.
In the case of `CC(CN(C)C)C(=O)Nc1cccc(-c2ccc(-c3nc4ccccc4[nH]3)s2)c1` (stereo not given), the inhibition worked out at 9.63%.
`O=C(Cc1ccc[n+]([O-])c1)Nc1ccc(-c2cccc(-c3nc4cc(C(F)(F)F)ccc4[nH]3)c2)cc1`: the inhibition amounted to 1.49%.
Still for that read-out and setting: the result for `CN(C)CCNC(=O)NC1CN(c2ncnc3cc(-c4ccccc4)sc23)C1` reads 5.45%; that for `NS(=O)(=O)c1cccc(N/C=C2\C(=O)Nc3ccc(S(=O)(=O)Cc4c(Cl)cccc4Cl)cc32)c1`, 4.04%; that for `CC(C)CNC(=O)c1cncc(-c2ccc(CNC3Cc4ccccc4C3)cc2)c1`, -0.34%.
On the same count and under the same terms, to `Cc1ccc2c(c1)nc(N)n2C[C@H](O)c1ccccc1` belongs 1.01%; to `CCNc1cc(C(=O)N[C@@H](Cc2ccccc2)[C@H](O)CNCc2cccc(OC)c2)c(OC)c(N2CCCCS2(=O)=O)c1`, 1.6%.
Turning to `O=C(CCc1c[nH]cn1)Nc1ccc(-c2cccc(-c3nc4ccccc4[nH]3)c2)cc1`, the inhibition came out at 0.28%.
Same read-out and setting: to `Cn1nc(-c2ccc(NC(=O)Nc3cc(C(F)(F)F)ccc3F)cc2)c2cnc(NCCc3c[nH]cn3)nc21` belongs 3.35%; to `COc1ccc(-n2ncc(C(=O)N3CCC4(C3)C(=O)N(c3ccccc3)c3ccccc34)c2C)cc1` (stereo not given), 1.9%; to `Cc1ccc(Cn2cnc3cc(C(=O)Nc4ccc(-c5ccc(CN(C)C)cc5)cc4)ccc3c2=O)o1`, 5.55%.
Still for that read-out and setting: to `CN(C(=O)c1cc2c(-c3cncnc3)cccc2[nH]1)c1ccccc1` belongs 2.07%; to `Nc1nc(N)c2cc(C#Cc3ccc(-c4ccccc4)cc3)ccc2n1`, 4.53%; to `COCCCNc1sc(S(=O)(=O)c2ccccc2)nc1S(=O)(=O)c1ccc(Cl)cc1`, 3.07%.
On the same count and under the same terms, the result for `O=C(NC1CCN(CCC(NC(=O)c2ccccc2)c2ccc(Cl)c(Cl)c2)CC1)c1ccc(Cl)cc1` (stereo not given) reads 3.39%; that for `CCC(C)NC(=O)Nc1ccc(-c2cccc(-c3nc4cccc(C)c4[nH]3)c2)cc1` (stereo not given), 0.47%; that for `CCOc1cc(C(=O)NC2CC(C)(C)N(C)C(C)(C)C2)ccc1-c1nc2cc(Cl)c(Cl)cc2[nH]1`, 5.59%.
For `OC1(c2ccccc2)CCN(Cc2cccc(-c3c[nH]c4nc(NC5CCCC5)ncc34)c2)C1` (stereo not given), the inhibition was 3.82%.
Regarding `CCS[C@@H]1O[C@H](COC(=O)c2ccccc2)[C@H](OC(=O)c2ccccc2)[C@H](OC(=O)c2ccccc2)[C@H]1OC(=O)c1ccccc1`, the inhibition is 1.02%.
On to `c1ccc(-c2ccc3c(Nc4ccc5[nH]ccc5c4)ccnc3c2)nc1`, for which the inhibition was -1.13%.
Same read-out and setting: to `Cc1ccc2c(Cc3cnc(N)nc3N)cc(C)c(N)c2n1` belongs 2.06%; to `COc1cc2c(cc1S(=O)(=O)c1ccc(NC(=O)c3ccc4ccccc4c3)cc1)CCN(C)CC2`, 1.64%.
For `COc1ccc(-c2cccc(NC(=O)c3cccc(Cl)c3)c2)cc1CN1CCCN(C)CC1`, the inhibition was determined as 11.4%.
The same measure, in the same setting: to `O=C(/C=C/c1ccc(Cl)c(Cl)c1)NC1CCN(Cc2cccc(O)c2)CC1` belongs 2.92%.
As for `NC(=O)c1cccc(CNCc2ccc(-c3cccc(-c4nc5ccccc5[nH]4)c3)cc2)c1`, the inhibition was 5.8%.
Consider `COc1ccc(CNCc2cccc(-c3csc(-c4nc5ccccc5[nH]4)c3)c2)cc1`, for which the inhibition was -1.65%.
On the same count and under the same terms, to `CC1(C)N=C(N)N=C(N)N1OCCc1ccc2ccccc2c1` belongs 1.63%.
On the same count and under the same terms, to `CC[C@H](C)CNC(=O)c1cccc(-c2ccc(CN3CCC(N4CCCC4)CC3)cc2)n1` belongs 2.3%; to `C#CC[C@@H](NC(N)=O)C(=O)O`, -0.51%.
On the same count and under the same terms, to `Cc1ccc(C(c2nnnn2C2CCCC2)N(Cc2ccco2)Cc2ccccc2Cl)cc1` (stereo not given) belongs 9.7%; to `CC(C)C(C)(C#N)NC(=O)CSc1nc2ccc([N+](=O)[O-])cc2s1` (stereo not given), -0.35%.
On to `Cc1cccc2nc(-c3cccc(-c4ccc(CN5CCCC5CN)cc4)c3)[nH]c12` (stereo not given), for which the inhibition is 1.85%.
On to `Cc1cc(-c2nc3ccc(C(=O)NCc4ccccc4)cc3n2C2CCN(C(=O)c3ccc(-c4ccccc4)cc3)CC2)ccn1`, for which the inhibition was 1.02%.
Turning to `CCNc1cc(C(=O)N[C@@H](Cc2ccccc2)[C@H](O)CN[C@H](C)c2ccccc2)cc(N2CCCC2=O)c1`, the inhibition came to 4.44%.
Same read-out and setting: the result for `Cc1cc(F)ccc1[C@H]1CNCCN1C(=O)N(C)C(C)(C)c1cc(C(F)(F)F)cc(C(F)(F)F)c1` reads -0.57%; that for `CCOC(=O)Cn1ccc2c(NCc3ccccc3)nc(C)nc21`, 0.48%; that for `CCCc1ccc(C(=O)N2C(c3nccs3)C(C(N)=O)CC2(CC(C)C)C(=O)O)cc1` (stereo not given), 1.38%.

For a further assay, the target named is Hexose transporter 1 (Plasmodium falciparum) (UniProt O97467). Kind of assay: ST_JUDE_LEISH: Cytotoxicity at 2uM final concentration against transgenic Leishmania Mexicana promastigotes LmPfHT that are glucose transport deficient and complemented with the Plasmodium falciparum hexose transporter. Activity is measured by DNA content using SYBR green in vitro. The class given is functional.
As for `CCOC(=O)C1=C(C)NC2=C(C(=O)C(C(=O)OC)C(C)C2)C1c1cc(Br)c(OCC)c(OC)c1` (stereo not given), the inhibition was determined as 6.84%.
`CC(C)CNC(=O)c1cncc(-c2ccc(CN3CCC(N4CCCC4)CC3)cc2)c1`: the inhibition came out at 1.64%.
On the same count and under the same terms, the result for `CCOc1ccc2c(c1)N(C(=O)C=Cc1ccccc1)C(C)(C)c1ssc(=S)c1-2` reads 0.43%.
Still for that read-out and setting: the result for `CC(CN(C)C)C(=O)Nc1cccc(-c2ccc(-c3nc4ccccc4[nH]3)s2)c1` (stereo not given) reads 9.45%; that for `O=C(Cc1ccc[n+]([O-])c1)Nc1ccc(-c2cccc(-c3nc4cc(C(F)(F)F)ccc4[nH]3)c2)cc1`, 1.61%; that for `CN(C)CCNC(=O)NC1CN(c2ncnc3cc(-c4ccccc4)sc23)C1`, 4.29%.
With `NS(=O)(=O)c1cccc(N/C=C2\C(=O)Nc3ccc(S(=O)(=O)Cc4c(Cl)cccc4Cl)cc32)c1`, the inhibition turned out to be 0.57%.
Still for that read-out and setting: the result for `CC(C)CNC(=O)c1cncc(-c2ccc(CNC3Cc4ccccc4C3)cc2)c1` reads 1.58%; that for `Cc1ccc2c(c1)nc(N)n2C[C@H](O)c1ccccc1`, 1.37%; that for `CCNc1cc(C(=O)N[C@@H](Cc2ccccc2)[C@H](O)CNCc2cccc(OC)c2)c(OC)c(N2CCCCS2(=O)=O)c1`, 2.79%.
On the same count and under the same terms, to `O=C(CCc1c[nH]cn1)Nc1ccc(-c2cccc(-c3nc4ccccc4[nH]3)c2)cc1` belongs 0.66%; to `Cn1nc(-c2ccc(NC(=O)Nc3cc(C(F)(F)F)ccc3F)cc2)c2cnc(NCCc3c[nH]cn3)nc21`, 3.29%; to `COc1ccc(-n2ncc(C(=O)N3CCC4(C3)C(=O)N(c3ccccc3)c3ccccc34)c2C)cc1` (stereo not given), 2.74%.
Consider `Cc1ccc(Cn2cnc3cc(C(=O)Nc4ccc(-c5ccc(CN(C)C)cc5)cc4)ccc3c2=O)o1`, for which the inhibition is 2.88%.
As to `CN(C(=O)c1cc2c(-c3cncnc3)cccc2[nH]1)c1ccccc1`, the inhibition is -0.81%.
Still for that read-out and setting: the result for `Nc1nc(N)c2cc(C#Cc3ccc(-c4ccccc4)cc3)ccc2n1` reads 10.9%; that for `COCCCNc1sc(S(=O)(=O)c2ccccc2)nc1S(=O)(=O)c1ccc(Cl)cc1`, 3.36%; that for `O=C(NC1CCN(CCC(NC(=O)c2ccccc2)c2ccc(Cl)c(Cl)c2)CC1)c1ccc(Cl)cc1` (stereo not given), 2.33%.
The same measure, in the same setting: the result for `CCC(C)NC(=O)Nc1ccc(-c2cccc(-c3nc4cccc(C)c4[nH]3)c2)cc1` (stereo not given) reads 0.26%; that for `CCOc1cc(C(=O)NC2CC(C)(C)N(C)C(C)(C)C2)ccc1-c1nc2cc(Cl)c(Cl)cc2[nH]1`, 12.6%; that for `OC1(c2ccccc2)CCN(Cc2cccc(-c3c[nH]c4nc(NC5CCCC5)ncc34)c2)C1` (stereo not given), 3.3%.
The same measure, in the same setting: to `CCS[C@@H]1O[C@H](COC(=O)c2ccccc2)[C@H](OC(=O)c2ccccc2)[C@H](OC(=O)c2ccccc2)[C@H]1OC(=O)c1ccccc1` belongs 4.06%; to `c1ccc(-c2ccc3c(Nc4ccc5[nH]ccc5c4)ccnc3c2)nc1`, 0.56%; to `Cc1ccc2c(Cc3cnc(N)nc3N)cc(C)c(N)c2n1`, 3.47%.
As for `COc1cc2c(cc1S(=O)(=O)c1ccc(NC(=O)c3ccc4ccccc4c3)cc1)CCN(C)CC2`, the inhibition is 0.19%.
With `COc1ccc(-c2cccc(NC(=O)c3cccc(Cl)c3)c2)cc1CN1CCCN(C)CC1`, the inhibition was 12%.
For the molecule `O=C(/C=C/c1ccc(Cl)c(Cl)c1)NC1CCN(Cc2cccc(O)c2)CC1`, the inhibition came out at 4.2%.
Still for that read-out and setting: to `NC(=O)c1cccc(CNCc2ccc(-c3cccc(-c4nc5ccccc5[nH]4)c3)cc2)c1` belongs 5.87%.
Same read-out and setting: to `COc1ccc(CNCc2cccc(-c3csc(-c4nc5ccccc5[nH]4)c3)c2)cc1` belongs -1.34%; to `CC1(C)N=C(N)N=C(N)N1OCCc1ccc2ccccc2c1`, 1.47%; to `CC[C@H](C)CNC(=O)c1cccc(-c2ccc(CN3CCC(N4CCCC4)CC3)cc2)n1`, 0.54%.
For `C#CC[C@@H](NC(N)=O)C(=O)O`, the inhibition was 1%.
Take `Cc1ccc(C(c2nnnn2C2CCCC2)N(Cc2ccco2)Cc2ccccc2Cl)cc1` (stereo not given): the inhibition was found to be 9.7%.
Consider `CC(C)C(C)(C#N)NC(=O)CSc1nc2ccc([N+](=O)[O-])cc2s1` (stereo not given), for which the inhibition came out at 0.01%.
Still for that read-out and setting: the result for `Cc1cccc2nc(-c3cccc(-c4ccc(CN5CCCC5CN)cc4)c3)[nH]c12` (stereo not given) reads 0.15%; that for `Cc1cc(-c2nc3ccc(C(=O)NCc4ccccc4)cc3n2C2CCN(C(=O)c3ccc(-c4ccccc4)cc3)CC2)ccn1`, -0.07%.
As to `CCNc1cc(C(=O)N[C@@H](Cc2ccccc2)[C@H](O)CN[C@H](C)c2ccccc2)cc(N2CCCC2=O)c1`, the inhibition came out at 3.88%.
On the same count and under the same terms, the result for `Cc1cc(F)ccc1[C@H]1CNCCN1C(=O)N(C)C(C)(C)c1cc(C(F)(F)F)cc(C(F)(F)F)c1` reads -1.23%; that for `CCOC(=O)Cn1ccc2c(NCc3ccccc3)nc(C)nc21`, 1.38%.
On the same count and under the same terms, to `CCCc1ccc(C(=O)N2C(c3nccs3)C(C(N)=O)CC2(CC(C)C)C(=O)O)cc1` (stereo not given) belongs 2.07%.

As a reminder, the inhibition is the relative decrease from the control value, in per cent.
